The source of these data is ChEMBL document CHEMBL3988442, “University of Dundee, Small-Polar-MMV Screening Library” (2021).

For part of these data: Results with a measured potency or affinity are listed apart.

Holding throughout (design): scale not given: direction of the effect not stated beside the values
Test [1] has as its target Protein translocase subunit SecA (Escherichia coli (strain K12)) (UniProt P10408). In words: Assay to Identify E. coli SecA ATPase Inhibitors. To be noted: 30 µM. In kind it is functional.
For test [2], the target named is T1, Ubiquitin-activating enzyme e1, putative (Leishmania donovani (strain BPK282A1)) (UniProt E9BSI1).
T1 sequence (whole entry): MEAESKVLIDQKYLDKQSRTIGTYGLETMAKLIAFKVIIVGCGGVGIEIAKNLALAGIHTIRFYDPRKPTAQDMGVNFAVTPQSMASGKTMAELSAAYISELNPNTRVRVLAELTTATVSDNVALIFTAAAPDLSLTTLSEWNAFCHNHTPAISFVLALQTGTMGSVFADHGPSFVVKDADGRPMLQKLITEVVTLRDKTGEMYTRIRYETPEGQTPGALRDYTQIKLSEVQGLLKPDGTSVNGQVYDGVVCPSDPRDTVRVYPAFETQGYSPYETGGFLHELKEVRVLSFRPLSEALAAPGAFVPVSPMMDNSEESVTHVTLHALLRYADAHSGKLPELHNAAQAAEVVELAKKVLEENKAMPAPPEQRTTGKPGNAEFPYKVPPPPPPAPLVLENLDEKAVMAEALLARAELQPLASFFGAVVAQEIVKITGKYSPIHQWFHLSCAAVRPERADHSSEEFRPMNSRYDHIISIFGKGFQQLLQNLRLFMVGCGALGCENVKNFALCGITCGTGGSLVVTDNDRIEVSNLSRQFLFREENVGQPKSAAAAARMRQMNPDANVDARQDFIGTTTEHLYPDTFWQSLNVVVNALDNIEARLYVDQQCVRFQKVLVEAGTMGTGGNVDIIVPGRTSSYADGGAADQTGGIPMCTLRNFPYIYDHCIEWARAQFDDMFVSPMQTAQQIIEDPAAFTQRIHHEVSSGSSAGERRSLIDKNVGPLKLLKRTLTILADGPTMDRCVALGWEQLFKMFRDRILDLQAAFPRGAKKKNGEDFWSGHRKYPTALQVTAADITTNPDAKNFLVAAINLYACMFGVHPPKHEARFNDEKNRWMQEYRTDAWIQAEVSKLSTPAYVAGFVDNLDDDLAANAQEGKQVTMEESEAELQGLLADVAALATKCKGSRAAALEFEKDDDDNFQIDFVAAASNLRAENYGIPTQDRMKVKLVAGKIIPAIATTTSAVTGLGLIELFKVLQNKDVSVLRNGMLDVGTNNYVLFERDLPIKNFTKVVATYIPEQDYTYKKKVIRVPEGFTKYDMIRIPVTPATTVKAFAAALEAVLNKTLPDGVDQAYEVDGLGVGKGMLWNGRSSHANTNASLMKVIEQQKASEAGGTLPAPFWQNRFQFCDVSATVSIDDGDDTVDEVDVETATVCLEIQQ
As to the kind of experiment: Leishmania donovani Ubiquitin Activating Enzyme (LdE1). In kind it is functional. To be noted: 30 µM.

Test [3] addresses AMP-activated protein kinase, AMPK (Homo sapiens) (UniProt P54646+O43741+P54619+Q9UGJ0+Q9Y478+Q13131+Q9UGI9). In words: AMP-dependent Kinase enzyme assay. An in vitro enzyme assay that detects ADP turnover that is directly proportional to AMPK activity. This uses naive AMPK that is activated during the assay with MK-8722. The class given is functional. Particulars: 30 µM.
Test [4] addresses Sialic acid-binding Ig-like lectin 9 (Homo sapiens) (UniProt Q9Y336). As to the kind of experiment: Hs-Siglec9 ALPHAscreen SOP 20170721. To be noted: 10 µM.
The next test relates to Trypanosoma cruzi. As to the kind of experiment: Trypanosoma cruzi phosphomannomutase and mannose-1-phosphate guanylyltransferase assay. In kind it is functional. To be noted: 10 µM.
For test [5], the target named is T2, Arginase-2, mitochondrial (Homo sapiens) (UniProt P78540).
T2 sequence (whole entry): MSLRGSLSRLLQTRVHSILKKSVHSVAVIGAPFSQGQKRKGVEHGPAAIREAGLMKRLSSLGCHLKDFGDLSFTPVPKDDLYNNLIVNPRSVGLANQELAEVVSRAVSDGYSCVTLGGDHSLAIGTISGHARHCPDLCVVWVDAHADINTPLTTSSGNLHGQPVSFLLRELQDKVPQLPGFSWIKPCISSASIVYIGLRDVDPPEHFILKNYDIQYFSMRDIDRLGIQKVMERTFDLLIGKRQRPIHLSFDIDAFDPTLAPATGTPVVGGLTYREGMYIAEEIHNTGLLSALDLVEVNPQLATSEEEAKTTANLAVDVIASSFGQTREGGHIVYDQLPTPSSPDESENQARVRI
As to the kind of experiment: in vitro enzyme assay to detect the production of urea directly proportional to the activity of Arginase II. Note: in the data most compounds retested in dose-response had high values. The class given is functional. To be noted: 33.3 µM.

Test [6] deals with T3, Proteasome subunit beta (Trypanosoma cruzi) (UniProt O96673).
T3 sequence (whole entry): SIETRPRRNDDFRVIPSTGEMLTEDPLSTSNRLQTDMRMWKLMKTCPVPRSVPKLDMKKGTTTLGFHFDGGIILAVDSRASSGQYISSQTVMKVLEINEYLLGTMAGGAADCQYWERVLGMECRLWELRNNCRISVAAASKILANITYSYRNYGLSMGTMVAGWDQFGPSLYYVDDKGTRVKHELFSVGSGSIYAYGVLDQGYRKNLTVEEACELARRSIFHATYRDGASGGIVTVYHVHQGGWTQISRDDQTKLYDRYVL
As to the kind of experiment: Trypanosoma cruzi proteasome chymotrypsin-like activity (TcProtChymo) assay. Note: in the data most compounds retested in dose-response had high values. The class given is functional. To be noted: 9.37 µM.

The species named for the next test is Homo sapiens. In words: To identify inhibition of the IFN signalling (Jak-Stat) pathway via expression of an eGFP reporter gene under the control of an IFN-stimulated response element (ISRE) containing MxA promoter. The class given is functional. To be noted: 30 µM.
In test [7] the target is T4, Tyrosyl-tRNA synthetase, putative (Trypanosoma cruzi (strain CL Brener)) (UniProt Q4DSP6).
T4 sequence (whole entry): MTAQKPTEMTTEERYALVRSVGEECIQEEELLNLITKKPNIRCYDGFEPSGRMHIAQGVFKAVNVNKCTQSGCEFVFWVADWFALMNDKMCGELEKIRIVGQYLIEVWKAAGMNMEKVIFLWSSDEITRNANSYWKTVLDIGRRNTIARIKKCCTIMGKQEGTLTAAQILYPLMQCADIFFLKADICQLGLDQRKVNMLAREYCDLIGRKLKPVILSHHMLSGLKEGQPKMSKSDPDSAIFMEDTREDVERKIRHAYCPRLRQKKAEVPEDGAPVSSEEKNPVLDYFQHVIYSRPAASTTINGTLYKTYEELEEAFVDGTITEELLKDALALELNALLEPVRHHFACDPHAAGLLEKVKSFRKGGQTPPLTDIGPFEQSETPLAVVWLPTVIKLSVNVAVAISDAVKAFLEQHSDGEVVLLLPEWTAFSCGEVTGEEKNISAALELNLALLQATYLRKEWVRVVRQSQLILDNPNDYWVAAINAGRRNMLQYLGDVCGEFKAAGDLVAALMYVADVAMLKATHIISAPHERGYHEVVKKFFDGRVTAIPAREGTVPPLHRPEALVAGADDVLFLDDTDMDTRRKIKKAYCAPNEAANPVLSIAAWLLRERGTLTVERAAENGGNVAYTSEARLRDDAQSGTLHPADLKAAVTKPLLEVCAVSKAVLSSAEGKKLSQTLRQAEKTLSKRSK
In words: Trypanosoma cruzi tyrosyl tRNA synthetase (TcYRS) _High Tyrosine SOP. Note: in the data most compounds retested in dose-response had high values. In kind it is functional. Particulars: 30 µM.

The target of test [8] is T4, Tyrosyl-tRNA synthetase, putative (Trypanosoma cruzi (strain CL Brener)). In words: Trypanosoma cruzi tyrosyl tRNA synthetase (TcYRS) SOP. In kind it is functional. Particulars: 30 µM.
In test [9] the target is Chromo domain-containing protein 1 (Saccharomyces cerevisiae (strain ATCC 204508 / S288c) (Baker's yeast)) (UniProt P32657). As to the kind of experiment: ScCHD-1 Enzyme Inhibition Assay. Note: in the data most compounds retested in dose-response had high values. The class given is functional. To be noted: 30 µM.
Sequence of Chromo domain-containing protein 1 (Saccharomyces cerevisiae (strain ATCC 204508 / S288c) (Baker's yeast)) (P32657 whole entry, the tested form may be a part): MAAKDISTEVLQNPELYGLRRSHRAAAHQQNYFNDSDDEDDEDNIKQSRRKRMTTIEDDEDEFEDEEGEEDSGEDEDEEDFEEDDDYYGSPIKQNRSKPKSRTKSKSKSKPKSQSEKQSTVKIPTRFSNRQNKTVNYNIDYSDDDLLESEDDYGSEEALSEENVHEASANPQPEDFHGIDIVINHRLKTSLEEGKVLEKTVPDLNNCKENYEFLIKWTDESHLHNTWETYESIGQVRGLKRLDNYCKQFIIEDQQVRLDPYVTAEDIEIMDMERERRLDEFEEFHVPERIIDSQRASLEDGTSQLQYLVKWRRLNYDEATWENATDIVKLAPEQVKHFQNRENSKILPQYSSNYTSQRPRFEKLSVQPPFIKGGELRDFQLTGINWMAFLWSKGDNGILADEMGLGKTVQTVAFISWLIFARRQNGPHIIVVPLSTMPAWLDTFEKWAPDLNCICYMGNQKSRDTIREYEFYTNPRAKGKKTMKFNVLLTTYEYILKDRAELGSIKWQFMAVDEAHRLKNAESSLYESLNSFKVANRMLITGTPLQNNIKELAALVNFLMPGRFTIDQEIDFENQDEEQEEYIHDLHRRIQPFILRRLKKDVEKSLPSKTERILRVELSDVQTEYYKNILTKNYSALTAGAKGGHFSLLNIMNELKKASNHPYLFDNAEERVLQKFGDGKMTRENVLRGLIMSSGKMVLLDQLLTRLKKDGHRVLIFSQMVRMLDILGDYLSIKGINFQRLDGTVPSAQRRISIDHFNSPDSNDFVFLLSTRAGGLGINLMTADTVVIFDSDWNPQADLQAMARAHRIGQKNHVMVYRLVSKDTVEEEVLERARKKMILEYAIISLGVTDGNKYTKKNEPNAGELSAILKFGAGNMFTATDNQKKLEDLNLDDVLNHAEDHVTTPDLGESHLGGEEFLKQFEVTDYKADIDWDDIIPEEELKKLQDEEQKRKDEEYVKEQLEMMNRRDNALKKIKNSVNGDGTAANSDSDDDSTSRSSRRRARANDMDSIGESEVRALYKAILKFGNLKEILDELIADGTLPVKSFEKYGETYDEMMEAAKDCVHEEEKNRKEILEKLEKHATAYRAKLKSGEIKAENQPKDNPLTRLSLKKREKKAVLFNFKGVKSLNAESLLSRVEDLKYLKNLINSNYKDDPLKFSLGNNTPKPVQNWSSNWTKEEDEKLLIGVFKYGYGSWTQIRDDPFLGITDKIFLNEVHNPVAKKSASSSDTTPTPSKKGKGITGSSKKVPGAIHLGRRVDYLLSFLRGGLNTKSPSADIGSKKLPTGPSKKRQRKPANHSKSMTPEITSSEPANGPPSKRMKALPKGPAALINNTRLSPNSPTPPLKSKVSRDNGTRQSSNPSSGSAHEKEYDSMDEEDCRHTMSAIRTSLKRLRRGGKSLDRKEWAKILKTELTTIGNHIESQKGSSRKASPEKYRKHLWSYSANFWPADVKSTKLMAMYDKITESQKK

Sequence of Sialic acid-binding Ig-like lectin 9 (Homo sapiens) (Q9Y336 whole entry): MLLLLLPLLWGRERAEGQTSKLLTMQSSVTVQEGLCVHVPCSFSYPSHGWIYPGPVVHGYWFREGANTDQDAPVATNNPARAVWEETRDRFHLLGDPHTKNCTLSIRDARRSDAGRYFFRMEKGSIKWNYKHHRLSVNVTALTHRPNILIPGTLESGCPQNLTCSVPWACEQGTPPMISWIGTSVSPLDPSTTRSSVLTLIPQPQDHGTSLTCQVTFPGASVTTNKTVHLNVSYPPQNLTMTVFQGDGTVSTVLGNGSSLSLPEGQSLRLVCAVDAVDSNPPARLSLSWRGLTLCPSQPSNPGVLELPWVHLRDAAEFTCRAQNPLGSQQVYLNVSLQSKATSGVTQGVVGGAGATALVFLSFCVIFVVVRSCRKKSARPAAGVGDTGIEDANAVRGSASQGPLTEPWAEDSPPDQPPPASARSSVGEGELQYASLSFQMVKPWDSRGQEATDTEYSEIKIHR
Sequence of Protein translocase subunit SecA (Escherichia coli (strain K12)) (P10408 whole entry): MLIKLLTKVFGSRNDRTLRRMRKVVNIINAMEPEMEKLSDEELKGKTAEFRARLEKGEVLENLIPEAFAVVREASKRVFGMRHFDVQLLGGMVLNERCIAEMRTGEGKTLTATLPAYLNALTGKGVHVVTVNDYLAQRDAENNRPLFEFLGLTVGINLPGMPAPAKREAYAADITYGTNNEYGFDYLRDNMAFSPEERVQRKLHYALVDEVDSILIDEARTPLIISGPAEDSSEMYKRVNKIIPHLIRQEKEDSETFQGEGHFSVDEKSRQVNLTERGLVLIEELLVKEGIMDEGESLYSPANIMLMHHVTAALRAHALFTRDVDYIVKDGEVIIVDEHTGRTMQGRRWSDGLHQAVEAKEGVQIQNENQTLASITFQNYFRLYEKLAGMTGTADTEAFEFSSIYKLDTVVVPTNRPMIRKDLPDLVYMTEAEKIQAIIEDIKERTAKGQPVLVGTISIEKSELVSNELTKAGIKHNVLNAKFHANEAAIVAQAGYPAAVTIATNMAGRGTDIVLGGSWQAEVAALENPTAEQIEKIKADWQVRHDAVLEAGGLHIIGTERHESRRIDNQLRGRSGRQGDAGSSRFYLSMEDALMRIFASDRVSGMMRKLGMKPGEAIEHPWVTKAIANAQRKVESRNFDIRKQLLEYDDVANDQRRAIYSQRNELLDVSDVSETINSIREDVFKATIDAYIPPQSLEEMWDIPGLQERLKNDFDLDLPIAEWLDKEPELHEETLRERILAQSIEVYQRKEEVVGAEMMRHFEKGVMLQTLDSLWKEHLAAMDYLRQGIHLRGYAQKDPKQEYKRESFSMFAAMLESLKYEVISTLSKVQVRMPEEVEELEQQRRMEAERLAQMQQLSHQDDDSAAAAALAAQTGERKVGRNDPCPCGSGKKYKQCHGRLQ

With `Cc1nn(C)c2c(N3CCN(C(=O)C4CCC4)CC3)ncnc12`, the Percent Effect in test [1] is -0.898%; in test [2], 9.33%; in [3] it was 2.37%; in test [4], -1.34%; in the test on Trypanosoma cruzi, -6.48%; in test [5], -2.99%. In addition, the Percent Effect was 13.7% in test [6]; 14.9% in the test listed under Homo sapiens; -15.9% in [7]; 15.4% in test [8]; -9.22% in [9].

As to `c1ccc2sc(CN3CCCC3c3noc(C4CC4)n3)nc2c1` (centres undefined), the Percent Effect in [1] is -2.02%; in [2], -13.5%; in [3] it was -1.08%; in test [4], -2.6%; with Trypanosoma cruzi it was -2.88%; in [5], 0.185%. Moreover, the Percent Effect in test [6] came out at 0%; in the test filed under Homo sapiens, 9.41%; in test [7], 8.91%; in test [8] it was 23.2%; in test [9] it was 6.83%.

For `Cc1cnn(CCNCC(O)COc2c(C)ccc(C)c2C)c1` (centres undefined), the Percent Effect in test [1] was -5.33%; in test [2] it was 20.2%; in test [3], -11.8%; in test [4] it was 20.1%; in the test on Trypanosoma cruzi, 6.7%; in test [5], -4.56%. The Percent Effect in test [6] was 8.27%; in the test listed under Homo sapiens, -1.01%; in test [7], 7.39%; in test [8], 21.5%; in [9], -4.18%.

Take `Cc1cnn(C2CCCN(C(=O)c3ccn(C)c(=O)c3)C2)c1` (centres undefined): the Percent Effect in [1] was -0.722%; in [2], 7.79%; in test [3], -5.73%; in test [4], -4%; with Trypanosoma cruzi, 1.08%; in [5] it was 5.68%. The Percent Effect in [6] is -3.15%; in the test listed under Homo sapiens, 20.6%; in [7] it was 3.81%; in [8] it was 11.8%; in test [9], -14.6%.

Turning to `CN(C)CCN1CCO[C@H]2CN(Cc3cnn(C)c3)C[C@H]21`, the Percent Effect in test [1] was -3.56%; in test [2], 0%; in test [3], -1.78%; in test [4] it was 7.45%; in the test with Trypanosoma cruzi, -4.2%; in test [5] it was 2.73%. The Percent Effect is 2.83% in test [6]; -0.175% in the test listed under Homo sapiens; 5.38% in [7]; 11.1% in test [8]; -3.54% in [9].

On to `CCc1nc(CC(=O)N2CCn3c(nnc3C(C)C)C2)cs1`, for which the Percent Effect in test [1] is -3.31%; in test [2] it was 0%; in test [3], 1.23%; in [4] it was 1.14%; in the test on Trypanosoma cruzi it was 3.95%; in test [5], -1.92%. For the same molecule, the Percent Effect in test [6] was 3.68%; in the test listed under Homo sapiens, -11.4%; in test [7] it was 2.45%; in test [8] it was 12.2%; in test [9] it was -11%.

Turning to `Cc1nc(O)cc(C2CCN(Cc3cccc(F)c3F)C2)n1` (centres undefined), the Percent Effect in [1] was -5.61%; in test [2], 20.3%; in [3] it was -0.666%; in test [4] it was -0.896%; with Trypanosoma cruzi, 1.19%; in test [5] it was -3.94%. The Percent Effect in [6] was 9.83%; in the test filed under Homo sapiens it was 2.45%; in test [7], 2.15%; in [8] it was 16.9%; in test [9], -14.2%.

Consider `CCc1nc(CN2CCOC(Cn3nc(C)nc3C)C2)no1` (centres undefined), for which the Percent Effect was -1.49% in test [1]; 23.7% in test [2]; 2.58% in test [3]; -7.19% in test [4]; -2.33% with Trypanosoma cruzi; 4.32% in [5]. For the same molecule, the Percent Effect in [6] is 3.64%; in the test listed under Homo sapiens, 5.43%; in test [7] it was 8.37%; in [8], 18.5%; in test [9], -6.23%.

Regarding `COCCCn1ccnc1-c1cnc(OC)nc1`, the Percent Effect in [1] was -0.0522%; in test [2], 5.41%; in test [3] it was -3.25%; in test [4], 0.687%; in the test on Trypanosoma cruzi, -0.386%; in [5], -3.33%. Further, the Percent Effect is 21.6% in [6]; -18.9% in the test listed under Homo sapiens; 6.88% in test [7]; 4.88% in test [8]; -3.88% in test [9].
